SMILES strings stand for the structures. The campaign covered roughly 220,000 compounds. About 16,000 (7.3%) were called active. A call without a number means that no potency is given here. Not shown: some 25% with an inconclusive outcome. The call rests on the fitted dose curve; in most records, active means well fitted inhibition curve with a large enough effect (not every such curve was filed as active); inconclusive means small, poorly fitted or top-dose-only effect, or another doubt; inactive means no such curve, though single readings can be large or run the other way. This excerpt belongs to a sample that is enriched for actives.
Potency means the concentration at half of the fitted maximal effect.

The target of this assay is Aldehyde dehydrogenase 1A1 (Homo sapiens) (UniProt P00352). Description: qHTS Assay for Inhibitors of Aldehyde Dehydrogenase 1 (ALDH1A1). As to conditions: Purified ALDH1A1, NADH fluorescence, propionaldehyde substrate; series mostly up to 75.3 µM.
Sequence of Aldehyde dehydrogenase 1A1 (Homo sapiens) (P00352 whole entry, looked up): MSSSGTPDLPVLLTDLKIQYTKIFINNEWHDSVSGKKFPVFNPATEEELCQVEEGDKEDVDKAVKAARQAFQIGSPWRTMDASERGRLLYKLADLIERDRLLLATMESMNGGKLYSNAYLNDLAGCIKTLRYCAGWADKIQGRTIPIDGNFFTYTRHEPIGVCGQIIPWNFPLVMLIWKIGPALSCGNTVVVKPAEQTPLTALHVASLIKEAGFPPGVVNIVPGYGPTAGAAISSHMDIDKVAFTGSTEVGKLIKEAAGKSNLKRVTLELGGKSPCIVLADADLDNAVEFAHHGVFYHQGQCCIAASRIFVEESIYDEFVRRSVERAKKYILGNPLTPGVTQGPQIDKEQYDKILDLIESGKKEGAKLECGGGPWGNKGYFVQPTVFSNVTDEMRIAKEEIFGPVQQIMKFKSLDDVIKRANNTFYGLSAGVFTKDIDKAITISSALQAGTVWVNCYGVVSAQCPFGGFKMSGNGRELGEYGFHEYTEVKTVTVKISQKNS
`CCOC(=O)C1=C(C)c2ccccc2OC1C(=O)OCC` (stereo not given): the Potency entry was “inactive”.
In the case of `CCOC(=O)COc1cc(O)c2c(=O)cc(-c3ccccc3)oc2c1`, the Potency result is “inactive”.
Take `COc1ccc(C(=O)Nc2ccc(-n3nncc3C(C)(C)C)cc2)cc1`: the Potency entry is “inactive”.
`CC(C)C(O)C1CCN(Cc2nc(Cc3ccccc3Cl)no2)CC1` (stereo not given): the Potency entry is “inactive”.
For the compound `COc1cccc2cc(S(=O)(=O)c3ccc(C)cc3)/c(=N/NS(=O)(=O)c3ccc(C)cc3)oc12`, the Potency entry is “inactive”.
As to `Cc1cc(NC(=O)CN2C(=O)NC(C)(CCc3ccccc3)C2=O)no1` (stereo not given), the Potency result is “inactive”.
The same measure, in the same setting: for `O=C(COc1ccc(Br)cc1F)NC1CCN(Cc2ccccc2)CC1` the value was “inactive”; for `CCOc1ccc(OCc2cccc(C(=O)N(CC)CC)c2)cc1`, “inactive”; for `CCc1ccnc(NS(=O)(=O)c2ccc3c(c2)OCCO3)c1`, “inactive”.
`CCOC(=O)CSC1=N/C(=C/c2ccc(-n3cncn3)cc2)C(=O)N1C(C)=O`: the Potency result is “inactive”.
Turning to `CCCCc1ccc(NC(=S)NCCCN2CCOCC2)cc1`, the Potency entry was “inactive”.
With `CCOC(=O)C1(Cc2cccc(OC)c2)CCN(Cc2csc(C(C)=O)c2)CC1`, the Potency result was “inactive”.
On the same count and under the same terms, for `Cc1ccc(NS(=O)(=O)c2c(C)[nH]c(=O)[nH]c2=O)cc1C` the value was “inactive”; for `N#Cc1c(NC(=O)CSc2nc3ccccc3c(=O)n2Cc2ccco2)sc2c1CCCC2`, 25.1 µM (active); for `O=C(O)CSCC(=O)Nc1ccc(C(F)(F)F)cc1`, “inactive”.
On the same count and under the same terms, to `Cc1nnc(SCC(=O)N2CCN(c3ccccc3)CC2)n1-c1ccccc1` belongs “inactive”.
For `COC(=O)C1=C(NC(=O)C(C)(C)C)CCS1`, the Potency result was “inactive”.
With `O=C(Nc1cc(S(=O)(=O)N2CCOCC2)ccc1Cl)c1cc(=O)c2ccccc2o1`, the Potency entry is “inactive”.
For `Cc1ccc(C(=O)O)cc1N1C(=O)CCCC1=O`, the Potency result is “inactive”.
`CCn1c(SCC(=O)N/N=C/C=C/c2ccccc2[N+](=O)[O-])nnc1-c1ccccc1`: the Potency was 7.94 µM (active).
Take `C=CCn1cc(C(=O)NCc2ccc(Cl)cc2)c(=O)c2cc(S(=O)(=O)N(CC)CC)ccc21`: the Potency result is “inactive”.
Same read-out and setting: to `Cc1ccc(S(=O)(=O)NCCSC(C)(C)C)cc1` belongs 17.8 µM (active).
Still for that read-out and setting: to `COc1cc(/C=N/NC(=O)c2ccccc2)ccc1OS(=O)(=O)c1ccccc1` belongs 14.1 µM (active); to `CN(Cc1nc2ccc(F)cc2[nH]1)Cc1nc(CC2CC2)no1`, “inactive”; to `CCN(CC)CCCNC(=O)c1ccc2c(=O)n(Cc3ccc4c(c3)OCO4)c(=S)[nH]c2c1`, “inactive”.
For the compound `Cc1ccc(N(NC(=O)C(C)(C)O)C(=O)c2ccccc2)cc1C`, the Potency entry was “inactive”.
As to `CCN(c1ccccc1)S(=O)(=O)c1ccc2[nH]c(=O)[nH]c2c1`, the Potency entry is “inactive”.
For `CCn1c(=O)cc(SCC(=O)NCc2ccc3c(c2)OCO3)c2ccccc21`, the Potency entry was “inactive”.
For the compound `S=c1[nH]nc2c3c4c(sc3ncn12)CCCC4`, the Potency is 25.1 µM (active).
Still for that read-out and setting: for `O=C(CNC(=O)COc1ccccc1)NCCc1ccccn1` the value was “inactive”.
Regarding `Cc1nnc(SCC(=O)N2CCOCC2)[nH]c1=O`, the Potency result is “inactive”.
On to `COc1ccc(N2C(=O)CC(Sc3n[nH]c(-c4ccc(C)cc4)n3)C2=O)cc1` (stereo not given), for which the Potency is 0.794 µM (active).
With `O=C(c1ccc(-n2cnnn2)cc1)N1CCN(C(c2ccccc2)c2ccccc2)CC1`, the Potency entry is “inactive”.
Still for that read-out and setting: to `OCCC1CN(Cc2cccc(O)c2)CCN1CCc1ccccc1` (stereo not given) belongs “inactive”.
As to `CCC(C)(C)NC(=O)/C=C/c1cc(OC)c(OC)c(S(=O)(=O)N2CCc3ccccc32)c1`, the Potency entry was “inactive”.
Take `COc1ccc(N2CCN(C(=O)CSc3nc4cc(OC)c(OC)cc4cc3C#N)CC2)cc1`: the Potency is 14.1 µM (active).
On to `O=C1c2ccccc2C(=O)N1CCCSc1ccccc1`, for which the activity, negative = inhibition was -6.74% [at 13.5 µM] (inactive).
For `O=C(O)CCCCCNc1ncnc2ccc(Br)cc12`, the Potency entry was “inactive”.
As for `O=C(Cn1nnc2ccccc2c1=O)NCc1ccc(Cl)cc1`, the Potency entry was “inactive”.
On to `COc1ccc(CCN=C2SCC(=O)N2Cc2ccccc2)cc1OC`, for which the Potency entry was “inactive”.
The same measure, in the same setting: for `O=C(COc1ccc(Cl)cc1)NCc1nnc(SCC(=O)NCC2CCCO2)o1` (stereo not given) the value was “inactive”.
As for `CCc1ccc2c(c1)cc(CN(C(=S)Nc1ccccc1Cl)C1CC1)c1nnnn12`, the Potency entry is “inactive”.
Take `O=C(NC(=O)N1CCOCC1)c1ccccc1`: the Potency result was “inactive”.
Turning to `COc1ccccc1-n1c(CNC(=O)c2ccccc2)nnc1SCC(=O)Nc1nnc(C)s1`, the Potency result was “inactive”.
`COc1ccc(S(=O)(=O)NC(CC(=O)NCc2ccccc2OC)c2ccco2)cc1` (stereo not given): the Potency was 10 µM (active).
The same measure, in the same setting: for `C/C(=N/NC(=O)c1ccn(C)n1)c1ccncc1` the value was “inactive”.
Regarding `COC(=O)Cc1csc(Nc2c(C)n(C)n(-c3ccccc3)c2=O)n1`, the Potency result is “inactive”.
As to `S=C(c1ccc(-c2ccccc2)o1)N1CCCCC1`, the Potency was 3.55 µM (active).
For `CCOc1ccccc1-n1c(SCC(=O)N2CCCC2)nnc1-c1ccoc1C`, the Potency result was “inactive”.
Regarding `Oc1cccc(C2c3[nH]c4ccccc4c3CCN2Cc2cnn(-c3ccccc3)c2)c1` (stereo not given), the Potency result is “inactive”.
On the same count and under the same terms, to `COc1ccccc1NC(=S)N1CCC(NC(=O)C23CC4CC(CC(C4)C2)C3)CC1` belongs “inactive”; to `O=C(NC1CC1)c1ccc(-c2ccccc2)cc1`, “inactive”; to `CC(C)Oc1ccc(CCc2nnc(SCC(=O)O)n2-c2ccccc2)cc1`, “inactive”.
As to `O=C(CN1C(=O)/C(=C\c2ccccc2F)SC1=S)Nc1nc2ccccc2s1`, the Potency entry was “inactive”.
Consider `O=C(CSc1n[nH]c(-c2cccnc2)n1)Nc1ccnc2ccccc12`, for which the Potency result is “inactive”.
In the case of `CCOc1ccc(-n2cnnn2)cc1S(=O)(=O)N1CCC(C)CC1C` (stereo not given), the Potency entry is “inactive”.
Turning to `O=C(c1ccco1)N1CCN(C(=O)C2c3ccccc3Oc3ccccc32)CC1`, the Potency was 8.91 µM (active).
With `N#C/C(=C(\O)C(F)(F)F)c1nnc2n1CCCCC2`, the Potency was 4.47 µM (active).
In the case of `O=C(CC(O)(C(F)(F)F)C(F)(F)F)Nc1ccc(Cl)c(Cl)c1`, the Potency result was “inactive”.
Take `O=C(Nc1ccc(NC(=O)c2ccco2)c(Cl)c1)c1cccc([N+](=O)[O-])c1`: the Potency entry is “inactive”.
`N#Cc1ccc(CSc2nnc3ccccn23)cc1`: the Potency result was “inactive”.
For `COc1ccc(C(=O)COC(=O)c2ccc3ccccc3n2)cc1`, the Potency was 17.8 µM (active).
Still for that read-out and setting: to `O=C(Nc1ccn(Cc2ccccc2)n1)c1cccc(F)c1` belongs “inactive”.
The same measure, in the same setting: to `Cc1cc(F)ccc1S(=O)(=O)Nc1ncnc2scc(-c3ccc(F)cc3)c12` belongs “inactive”; to `COc1ccccc1-c1nnc(SCC(=O)Nc2cc(C)on2)o1`, “inactive”; to `CC(/C=N/NC(=O)c1cc(-c2ccc3ccccc3c2)n[nH]1)=C\c1ccco1`, “inactive”.
As to `Fc1ccccc1Cc1ccc(Cl)nn1`, the Potency result was “inactive”.
Take `O=C(Nc1ccccc1C(=O)N1CCCCCC1)c1ccccc1Cl`: the Potency result is “inactive”.
`O=C(CC1SCCNC1=O)Nc1ccc(Cl)cc1` (stereo not given): the Potency entry is “inactive”.
In the case of `Cc1cc2c(cc1C)[n+](C)cn2CC(O)COCC1CC=CCC1` (stereo not given), the Potency result was “inactive”.

(Values after PubChem BioAssay AID1030 (National Center for Advancing Translational Sciences (NCATS), 2008).)
